The sample as a whole holds a higher share of hits than the screen did.
Tgondii IFNg = T. gondii growth inhibition under IFN-gamma; activity change, negative = inhibition, % (no concentration beside the values); 3.8% of 69,000 active; Toxoplasma gondii growth in IFN-gamma-treated host cells; stronger effect = lower value; in the data active = activity change below about -70%, passing the limit was not always enough;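 also: host cells are HeLa cells infected with Toxoplasma gondii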
Starred values were filed as active, the others as inactive; ! = repeats disagree.

SMILES	Tgondii IFNg
O=c1[nH]c2cc3c(cc2cc1CNc1cccc2c1CCCC2)OCCO3	7
COc1ccc(-c2nc(C)c(CCNS(=O)(=O)c3cccc([N+](=O)[O-])c3)s2)cc1OC	438
Cc1ccccc1-n1nc(C)c(CN(C)Cc2n[nH]c3c2CCCC3)c1C	-78*
O=C(NCc1ccccc1)c1c(O)c2cccnc2n(-c2ccc(F)cc2)c1=O	75
C[C@@H]1CN([C@@H](C)CO)C(=O)c2cc(NC(=O)Nc3ccc4c(c3)OCO4)ccc2O[C@@H](C)CCCCO[C@H]1CN(C)S(=O)(=O)c1ccccc1	106
Cc1cc(C)n(CCCC(=O)N2CCO[C@@H]3CCCC[C@H]32)n1	2
CCOCCN1CC[C@H]2OCC[C@@H](C(=O)N3CCCO3)[C@@H]2C1	7
CCOC(=O)[C@]12CCCN(C(=O)C3CCOCC3)C[C@@H]1CN(CCN(C)C)C2	7
Cc1nc(-c2ccccc2)sc1C(=O)Oc1ccccc1N1CCOCC1	-56
Nc1ccc2c(c1)CN(Cc1ccccc1)C2	-47
Cc1cnn(Cc2nc(-c3ccc(NC(=O)C4CCCC4)cc3)oc2C)c1	44
Cc1ccc(-c2nnc(-c3nc(NCCCN4CCCC4=O)c4ccccc4n3)o2)cc1	263
COc1ncccc1C(Cc1ccsc1)NC(=O)C1CCS(=O)(=O)C1 (configuration not stated)	68
O=C(O)CCc1ncc(-c2ccc(Cl)cc2)o1	35
Cc1ncccc1C(=O)NCC1CCC(C(=O)NCCN2CCc3ccccc32)CC1 (configuration not stated)	70
COc1ccc(-n2c(CC#N)nnc2SCc2c(C)c(C)c(C)c(C)c2C)cc1	-89*
FC(F)(F)c1cc(CO[C@H]2CCCN[C@H]2c2ccccc2)cc(C(F)(F)F)c1	-81*!
Cc1cccc(-c2nnc(-c3nc(NCc4ccco4)c4ccccc4n3)o2)c1	-24
Cc1cc(=O)oc2c(O)c(O)ccc12	7
CN1CCC2(CC1)CN(S(=O)(=O)c1ccc(F)cc1)Cc1ccccc12	-7
CO[C@H]1COC[C@@H]1NC(=O)c1ccc(CSc2ncccn2)o1	5
OC1(c2cccnc2)CCN(c2ncc(-c3cccs3)c(-c3cccnc3)n2)CC1	70
O=C(Cn1c(=O)cc(C(=O)N2CCc3ccccc3C2)c2ccccc21)Nc1ccccc1F	9
COc1ccc(C(=O)CC(=O)O)c2c1C=CC(C)(C)O2	10
COc1ccc(-c2cc(-c3ccccc3)nc(N)c2C#N)cc1OC	19
SMILES	Tgondii IFNg
CC1CCN(S(=O)(=O)c2ccc3c(c2)CCC(=O)N3CC(=O)Nc2ccc(C(C)C)cc2)CC1	-73*
O=C(c1ccco1)N1CCOC2C(COc3ncccn3)CCC21 (configuration not stated)	5
Cc1cnn(Cc2nc(-c3ccc(NC(=O)c4c(F)cccc4Cl)cc3)oc2C)c1	-54
O=C(CCC1N=C2c3ccccc3N=C(SCc3cc(=O)n4ccccc4n3)N2C1=O)NCc1ccc2c(c1)OCO2 (configuration not stated)	9
CC(=O)Oc1cccc(C(=O)O)c1OC(C)=O	17
Cc1cccc(NC(=O)Nc2ccc(C)c(Cl)c2)n1	-31
Cc1cccc(Nc2nc(-c3nnc(-c4ccccc4)o3)nc3ccccc23)c1C	-7
COc1cc2c(cc1OC)C(Cc1ccc(O)cc1)N(C)CC2 (configuration not stated)	6
c1ccc(C(c2ccccc2)N2CCN(c3nnnn3-c3ccccc3)CC2)cc1	-14
COc1ncc(C(=O)Nc2ccc(N3CCCC3)c(F)c2)cn1	45
Nc1cc(Cl)ccc1C1=NCCCN1	-13
Cc1ccc2[nH]c3c(c2c1)CCOc1ccccc1-3	21
C=C1CC[C@H](O)C/C1=C/C=C1\CCC[C@]2(C)[C@@H]([C@H](C)CCCC(C)C)CC[C@@H]12	-75*
N#Cc1ccc(C(=O)N2CCC3(CC2)Nc2cc(F)ccc2-n2cccc23)cc1	41
Cc1cn(CC(=O)NC(C)CN2CCc3ccccc3C2)c(=O)[nH]c1=O (configuration not stated)	2
c1ccc(CSc2nccc(-c3ccc4c(c3)CCO4)n2)cc1	-81*
O=S(=O)(NCc1ccccc1)N1CCCC(c2nc3ccccc3o2)C1 (configuration not stated)	-11
Clc1ccc2c(c1)N=C(N1CCNCC1)c1ccccc1N2	-58
Cc1c(-c2ccccc2)n[nH]c1C(=O)N1CCC(c2ccccc2C(=O)O)C1 (configuration not stated)	-6
Cc1ccc2cccc(N3C(=O)Nc4ccccc4N3O)c2n1	181
COc1ccc2c(Oc3ccc(NC(=O)c4c(C)n(CC(C)(C)O)n(-c5ccccc5)c4=O)nc3)ccnc2c1	-73*
COCC(C)NCCc1csc(-c2ccncc2)n1 (configuration not stated)	8
O=C(CN1C(=O)CCc2cc(Br)ccc21)NC1CCCc2ccccc21 (configuration not stated)	-94*
CC(Cn1cncn1)C(=O)NC1CCN(CC2(c3ccccc3F)CCCC2)CC1 (configuration not stated)	41
CN(C)C(=O)N1CCc2c(nnn2C)C1COCC1CC1 (configuration not stated)	-7
SMILES	Tgondii IFNg
O=C(c1cscn1)N1CCCC2(CCCN2Cc2ccc(Cl)cc2)C1 (configuration not stated)	7
COCCn1c2c([n+](Cc3cnccn3)c1C)C(=O)c1ccccc1C2=O	-83*
O=C(Cn1ncc2c(N3CCN(c4ccccn4)CC3)ncnc21)Nc1cccc(Br)c1	-99*
Cc1nn(-c2ccccc2)nc1C(=O)Nc1nc(-c2ccc(F)c(F)c2)cs1	16
Cc1ccc(CN2CCn3c(Cn4cccn4)cnc3C2C)s1 (configuration not stated)	-2
CCCC(=O)N1CCC2(CC1)CC(Nc1ncccn1)CO2 (configuration not stated)	4
COc1ccccc1CC(=O)Nc1ccc(-c2nc(Cn3cc(C)cn3)c(C)o2)cc1	-95*
COc1ccc(C(=O)N(c2ccc(C)c(Cl)c2)C2(C(=O)NCc3ccccc3)CCN(C(C)=O)CC2)cc1	70
O=C(NCC1CCCOC1)C1(Cc2cc(-c3ccc(F)cc3F)no2)CCOCC1 (configuration not stated)	66
O=C(NC(NC(=S)Nc1ccc(F)c([N+](=O)[O-])c1)C(Cl)(Cl)Cl)C(c1ccccc1)c1ccccc1 (configuration not stated)	-81*
COc1ccccc1C1(C)CCc2oc3ccc(Br)cc3c2-c2oc(C)cc21 (configuration not stated)	10
O=C(Nc1ccc([N+](=O)[O-])cc1Cl)c1cc(Cl)ccc1O	-76*!
NC(=O)c1cnc2n1CCN(C(=O)c1cccc3c1NCCC3)C2	130
O=C(NCc1ccncc1)C1CC12CCN(C(=O)c1ccc(Cl)cc1)C2 (configuration not stated)	-3
CCO[C@@H]1CO[C@@]2(CCCN(C(=O)C3CC=CC3)C2)C1	-2
CCc1cnc(N2[C@H](C#N)[C@H](c3ccc(C#Cc4ccccc4F)cc3)[C@H]2CO)s1	-55
CC(c1nnc(SCC(=O)O)n1-c1cccnc1)n1cccn1 (configuration not stated)	6
CC1CCN(C(=O)c2csc(-c3ccc(N4CCCC4)nc3)n2)CC1	-47
CCCCCS(=O)(=O)CCCCCCCCCCn1c(-c2ccc(O)cc2)c(C)c2cc(O)ccc21	-79*
COCc1nc(N2CC(Oc3c(C)cccc3C)C2)c2cnn(C)c2n1	43
CCc1ccc(C(=O)Nc2ccc(-c3nc(Cn4cc(C)cn4)c(C)o3)cc2)cc1	27
CC(C)Nc1ncc(-c2nccn2Cc2ccc(F)c(F)c2)cn1	-46

From PubChem
